Screening results (PubChem BioAssay)
This is a sample that favours compounds with a hit; in the whole collection about 4.6% have one here.
AHR act: activates the human aryl hydrocarbon receptor. P35869. AHR-responsive luciferase reporter cells, luminescence. activation, % at 5 µM. actives 2.5% (n = 320,000); in the data active = activation above about 47%;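 also: 0% = vehicle wells and 100% = reference agonist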
Target sequence (P35869 whole entry, looked up): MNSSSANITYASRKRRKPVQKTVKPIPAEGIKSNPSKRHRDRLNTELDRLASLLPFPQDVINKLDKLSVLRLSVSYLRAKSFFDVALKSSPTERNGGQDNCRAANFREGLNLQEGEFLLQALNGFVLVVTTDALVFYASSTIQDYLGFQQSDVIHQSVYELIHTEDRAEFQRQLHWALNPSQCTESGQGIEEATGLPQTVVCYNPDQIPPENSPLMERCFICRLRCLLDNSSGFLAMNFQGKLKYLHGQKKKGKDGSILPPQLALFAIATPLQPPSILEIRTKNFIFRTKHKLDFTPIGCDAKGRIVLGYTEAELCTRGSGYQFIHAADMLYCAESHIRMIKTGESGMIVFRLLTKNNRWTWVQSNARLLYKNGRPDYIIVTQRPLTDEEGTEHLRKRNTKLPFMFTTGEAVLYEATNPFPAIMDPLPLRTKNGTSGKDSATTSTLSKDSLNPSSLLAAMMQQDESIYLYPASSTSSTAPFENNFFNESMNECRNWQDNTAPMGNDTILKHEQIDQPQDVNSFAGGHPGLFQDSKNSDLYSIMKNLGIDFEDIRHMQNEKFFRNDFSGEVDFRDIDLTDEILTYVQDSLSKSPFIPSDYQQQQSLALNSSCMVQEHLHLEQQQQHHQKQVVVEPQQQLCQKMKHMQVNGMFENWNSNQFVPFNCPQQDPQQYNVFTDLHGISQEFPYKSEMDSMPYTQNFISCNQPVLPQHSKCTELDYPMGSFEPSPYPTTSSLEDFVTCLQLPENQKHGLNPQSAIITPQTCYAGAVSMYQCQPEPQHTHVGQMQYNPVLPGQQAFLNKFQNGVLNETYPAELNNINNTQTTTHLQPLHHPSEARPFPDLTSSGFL
HSF1 inh: HSF1 inhibition; activity change, negative = inhibition, % at 7.5 µM (by protocol); NIH3T3-HGL HSE-luciferase, MG132-induced, luminescence 8 h; hits give low values; AID 2098; actives 0.77% (n = 300,000);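 active = more than half of replicate wells show activity change below -50%, luminescence cut by over half; inconclusive = some wells, but at most half, below -50%; inactive = no replicate well below -50%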;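 also: luciferase reports HSF-1 transcriptional activity via heat shock element; 0% = median of DMSO wells and -100% = zero luminescence signal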
GAA850 FXN act: activators of GAA850 frataxin (FXN) promoter. actives 0.56% (n = 360,000). HEK293 lucGAA850 FXN promoter luciferase reporter, 24 h; percent of 10 µM SAHA response. AID 540364. activation, % at 6 µM;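 active = activation above the average of all compounds screened plus 3 SD, cutoff fixed separately per campaign, cut at about 7.5% in these data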;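 also: 0% = DMSO wells and 100% = 10 µM SAHA wells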
HSF-1 act: increases HSF-1 driven luciferase reporter signal; NIH3T3-HGL HSF-1 luciferase reporter, MG132, 8 h; 100% = twice DMSO control signal; activation, % at 9 µM; actives 1.7% (n = 300,000);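 active = mean replicate activation of at least 50% with a set share of replicates each reaching 50%; inconclusive = only one of those two conditions met; inactive = mean below 50% and too few replicates reaching it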;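 also: 0% = median of the neutral control wells and 100% = twice that signal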
GAA30 FXN cntr: GAA30 FXN promoter activation counter-screen | actives 66% (n = 1,900) | activation, % at 6 µM | shares compounds with GAA850 FXN act | HEK293 lucGAA30 FXN promoter luciferase, 24 h; DMSO = 0%, 5 µM ipriflavone = 100%;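 active = mean activation above the mean of solvent-only control wells plus 3 SD, cut at about 22% in these data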;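 also: counterscreen of GAA850 promoter hits where activity marks nonselective or luminescence artifacts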
GAA850 confirm: confirmation of GAA850 frataxin (FXN) promoter activators | AID 588351 | HEK293 lucGAA850 FXN promoter luciferase reporter, 24 h; 100% = activation by SAHA | actives 86% (n = 1,900) | shares compounds with GAA850 FXN act | activation, % at 6 µM;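 active = mean activation above a set limit taken from the primary screen, cut at about 8% in these data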;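 also: 0% = DMSO wells and 100% = 10 µM SAHA wells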
* = called active by the depositor; ? = inconclusive; / = no result shown.

SMILES	AHR act	HSF1 inh	GAA850 FXN act	HSF-1 act	GAA30 FXN cntr	GAA850 confirm
CC(=O)Nc1ccc(OCC(O)Cn2ccnc2C)cc1 (stereo unspecified)	-2.7	1.1	-1.6	5.7	/	/
O=C(CN(C(=O)CCC(=O)Nc1nccs1)c1ccc(F)cc1)NCCc1ccccc1	2.2	7.6	-2.8	6.4	/	/
COc1ccc(C(=O)NNC(=S)Nc2ccccc2)cc1	1.7	4.2	6.0	2.2	/	/
O=C(N/N=C/C=C/c1ccco1)c1cccnc1	4.6	-8.5	2.8	-7.8	/	/
COc1ccc(-c2cc(C(=O)NCC3CCCO3)c3cc(C)ccc3n2)cc1 (stereo unspecified)	6.3	-26.3	7.6*	-42.2	67.6*	22.4*
Oc1c(Br)cc(C=Nc2ccc3nc(-c4ccccc4)[nH]c3c2)c(O)c1Br	25.6	6.1	/	13.1	/	/
CCCc1cc(=O)[nH]c(SCC(=O)N(CCC#N)c2ccc3c(c2)OCCO3)n1	/	/	2.4	/	/	/
CC(C)(C)c1ccc(OCCn2ccccc2=O)cc1	1.4	31.6	8.5*	?	100.4*	41.5*
CN1CCC[C@H]1CCNc1ccc2c(=O)c3ccccc3n(C)c2c1	/	/	12.5*	/	46.0*	69.4*
COc1ccc2c(c1OC)C(=O)N(c1cccc(C(F)(F)F)c1)C2	-6.9	18.3	18.1*	40.0	99.2*	38.4*
O=C1CN(c2nc(-c3cccs3)nc3sc4c(c23)CCCC4)CCN1	22.8	14.2	9.3*	22.4	49.3*	23.0*
CCOC(=O)C1=C(O)/C(=C/c2cc(OC)c(OC)c(OC)c2)SC1=Nc1ccc(OC)cc1	3.0	-5.2	9.6*	-12.7	16.8	10.9*
COc1cc(OC)cc(-c2c(-c3cccs3)c3cc(-c4ccc5cc[nH]c5c4)ccc3n2C)c1	12.3	/	1.3	/	/	/
Nc1nnc(SCc2cccc(C(F)(F)F)c2)s1	1.2	23.9	5.5	12.3	/	/
COc1ccc([C@@H]2[C@@H]3C(=O)N(C(C)(C)C)C(=O)[C@@H]3[C@]3(CC(C)C)C(=O)N(c4cccc(Br)c4)C(=O)N23)cc1	5.0	-2.9	16.7*	9.9	26.5*	14.4*
Cc1cc(Nc2ccc(Cl)cc2)nc(NCc2ccccc2)n1	32.1	7.8	14.4*	0.7	17.1	10.3*
COc1cc(CNn2c(C)n[nH]c2=S)cc(Cl)c1OCc1ccccc1	-1.1	1.4	-0.9	-3.7	/	/
Cn1c2ccccc2c(=O)c2cc(NCCCN3CCOCC3)ccc21	15.6	/	17.2*	/	142.6*	58.4*
Cc1cc(C)c(C#N)c(Oc2ccc(F)cc2)n1	-4.2	1.0	-0.7	8.2	/	/
Cn1c(Cn2c(=O)sc3ccccc32)nnc1SCC(=O)Nc1ccccc1	9.1	0.5	-2.0	4.3	/	/
COCCNC(=O)c1cc(-c2cccs2)on1	10.3	4.7	15.1*	16.9	145.3*	69.9*
O=C(O)c1ccc(N=Nc2c(O)ccc3ncccc23)cc1	2.1	-1.4	8.5*	-11.5	107.5*	39.1*
CC(C)c1ccc(S(=O)(=O)/N=C2/C=C(Sc3ncn[nH]3)C(=O)c3ccccc32)cc1	41.5	/	-10.4	/	/	/
COc1ccc(/C=C/C2=NNC(=O)CC2)cc1	0.6	12.1	7.7*	29.2	82.8*	32.1*
O=C(Nc1cccc(S(=O)(=O)N2CCOCC2)c1)c1cccc(S(=O)(=O)N2CCCCC2)c1	/	/	1.4	/	/	/
SMILES	AHR act	HSF1 inh	GAA850 FXN act	HSF-1 act	GAA30 FXN cntr	GAA850 confirm
Cc1ccc(-c2n[nH]c(S(C)(=O)=O)c2C#N)cc1	3.4	4.3	2.1	3.5	/	/
CC(C)(C)C1=Nn2c(nnc2-c2ccccn2)SC1	3.8	-3.2	-2.8	5.9	/	/
O=C(Cn1cc(SCc2ccccc2Cl)c2ccccc21)N1CCOCC1	17.2	28.9	9.9*	44.3	132.9*	42.9*
CCCSc1nnc(-c2ccccc2N)c(=O)[nH]1	10.2	-2.6	10.7*	-3.2	90.1*	27.8*
O=c1c2c3c(sc2nc2n1N=C(c1cccs1)CS2)CCCC3	5.9	-24.0	9.6*	-26.3	87.4*	40.2*
Cc1nc(SCC(=O)c2cccs2)c2oc3ccccc3c2n1	71.9*	33.0	7.6*	50.8*	100.5*	38.8*
COC(=O)c1ccc(N=NNc2ccccc2)cc1	11.8	-39.5	4.4	-55.1	/	/
CC[C@]12c3[nH]c4ccc(OC)cc4c3CCN1C(=O)C(CC(=O)NCC13CC4CC(CC(C4)C1)C3)C[C@@H]2C(=O)N1CCN(C(=O)c2ccco2)CC1 (stereo partly specified)	/	/	14.5*	/	1.6	10.6*
CCn1c(SC(C)C(=O)Nc2nnc(C)s2)nnc1-c1ccco1 (stereo unspecified)	1.4	-6.4	-0.6	3.1	/	/
C=CCn1c(-c2csc3ccccc23)n[nH]c1=S	3.5	1.6	-0.9	0.6	/	/
COc1ccccc1NC(=O)c1cc(S(=O)(=O)N2CCOCC2)ccc1Cl	14.4	-5.0	0.8	3.6	/	/
O=C(CSC1=NCCN1)Nc1cccc(C(F)(F)F)c1	2.1	27.6	9.6*	67.1*	24.6*	20.9*
CCOC(=O)Cc1csc(NC(=O)NC2(C(F)(F)F)Oc3ccc(Cl)cc3O2)n1 (stereo unspecified)	-0.2	20.5	8.5*	33.6	44.0*	17.2*
Cc1ccsc1C(=O)N/N=C/c1ccc2c(c1)OCO2	9.6	12.5	8.8*	51.9*	103.8*	29.2*
CC(/C=N/NC(=O)c1sc(N)nc1C)=C\c1ccccc1	-9.6	43.5	8.1*	74.7*	116.3*	41.3*
N/C(=N\OC(=O)c1cccs1)c1cccc(Br)c1	20.2	27.6	8.0*	26.5	56.8*	7.5
O=c1cc(-c2ccccc2)oc2ccc(O)cc12	1.5	32.8	9.2*	46.5	134.4*	41.8*
COc1ccc(NC(=O)c2cc(-c3cc(F)ccc3OCC3CCCO3)n[nH]2)c(C)c1 (stereo unspecified)	/	/	-0.8	/	/	/
COc1ccc([C@@H]2[C@@H]3C(=O)N(C(C)(C)C)C(=O)[C@@H]3[C@]3(CC(C)C)C(=O)N(c4ccccc4)C(=O)N23)cc1	6.6	15.3	14.7*	0.6	40.4*	18.4*
N#Cc1c(N)nc(SCc2ccccn2)c(C#N)c1-c1cccs1	19.3	17.9	20.4*	31.3	25.9*	18.8*
CCc1cccc(CC)c1NC(=O)COC(=O)c1ccc2c(c1)S(=O)(=O)c1ccccc1C2=O	26.9	5.9	14.2*	-5.8	25.7*	6.4
O=c1c2ccccc2nc(-c2ccco2)n1Cc1ccccc1	7.0	37.0	8.2*	39.7	107.4*	27.9*
CCCC(=O)OCC(=O)NC1CCCc2ccccc21 (stereo unspecified)	0.3	1.7	2.1	-4.9	/	/
Cc1ccc2c(c1)[C@H]1[C@H](CO2)[C@H](c2ccccc2)[C@]2(C)C(=O)N(Cc3ccccc3)CC(=O)N12	-1.6	/	9.0*	/	15.7	10.7*
